Structures can show the parent of a compound that is named as a salt. Hit rate of the full screen: of about 1,300 compounds, about 40 (3%) showed activity. The list comes from a sample in which actives are over-represented; it also holds similar structures and randomly drawn compounds. A number with no mark means an inactive call.

For the test, the system named is Plasmodium falciparum NF54/iGP1_RE9H ulg8 stage V gametocytes. The test can be described thus: gametocyte viability (luciferase signal relative to DMSO control) (% of DMSO control); higher = less gametocytocidal activity, active = 50 or less. The conditions noted are these: exposure time: 72 h. The method in brief:
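Gametocyte viability is reported relative to the average of DMSO vehicle wells on the same plate. The assay used day-12 stage V NF54/iGP1_RE9Hulg8 gametocytes at ~2.5% gametocytemia and 3% hematocrit, in 0.5% Albumax II medium, added to 96-well plates of compounds spotted in nanolitre volumes for final 10 µM or 1 µM, one well each. After 72 h at 37 °C, 90 µl was mixed with 10 µl D-luciferin (30 mg/ml), and luminescence was recorded with an IVIS Lumina II.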

As for `Nc1c2c(nc3ccccc13)CCCC2O` (racemic) [Hydroxytacrine maleate (R,S)], the gametocyte viability was 101 (concentration: 1 µM) and 93.6 (concentration: 10 µM).
On to `C[C@]12CCC(=O)C=C1C=C[C@@H]1[C@@H]2CC[C@@]2(C)[C@H]1CC[C@@]21CCC(=O)O1` [Canrenone], for which the gametocyte viability runs as follows: (concentration: 1 µM) 80; (concentration: 10 µM) 83.7.
For `CC1(C)O[C@@H]2C[C@H]3[C@@H]4C[C@H](F)C5=CC(=O)C=C[C@]5(C)[C@H]4[C@@H](O)C[C@]3(C)[C@]2(C(=O)CO)O1` [Flunisolide] the same measures were 87.5 and 88.9.
Taken in the same sequence, the figures for `CN1CCC(=C2c3ccccc3CCc3cccnc32)CC1` [Azatadine maleate] were 79.7 and 80.8.
Regarding `COc1ccc(CCN(C)CCCC(C#N)(c2ccc(OC)c(OC)c2)C(C)C)cc1OC` (stereo not drawn) [Verapamil hydrochloride], the gametocyte viability was 91.8 (concentration: 1 µM) and 99.3 (concentration: 10 µM).
For `COc1cccc2c1C(=O)c1c(O)c3c(c(O)c1C2=O)C[C@@](O)(C(=O)CO)C[C@@H]3O[C@H]1C[C@H](N)[C@H](O)[C@H](C)O1` [Doxorubicin hydrochloride] the same measures were 64.5 and 19 (active).
For `Cc1c(-c2ccccc2)oc2c(C(=O)OCCN3CCCCC3)cccc2c1=O` [Flavoxate hydrochloride], the gametocyte viability (concentration: 1 µM) was 92 and the gametocyte viability (concentration: 10 µM) was 87.
For `CN(C)c1ccc(O)c2c1C[C@H]1C[C@H]3[C@H](N(C)C)C(=O)C(C(N)=O)=C(O)[C@@]3(O)C(=O)C1=C2O` [Minocycline hydrochloride] the same measures were 83.1 and 83.3.
For `CCCc1nc(C)c2c(=O)nc(-c3cc(S(=O)(=O)N4CCN(CC)CC4)ccc3OCC)[nH]n12` [Vardenafil] the same measures were 70.1 and 43.9 (active).
For `COc1cccc(OC)c1C(=O)N[C@@H]1C(=O)N2[C@@H]1SC(C)(C)[C@@H]2C(=O)O` [Methicillin sodium] the same measures were 83.4 and 83.1.
As to `C=C(CC)C(=O)c1ccc(OCC(=O)O)c(Cl)c1Cl` [Ethacrynic acid], the gametocyte viability is 90.4 (concentration: 1 µM) and 92.5 (concentration: 10 µM).
`CC(=O)OC[C@H]1O[C@@H]([S-])[C@H](OC(C)=O)[C@@H](OC(C)=O)[C@@H]1OC(C)=O.CCP(CC)CC.[Au+]` [Auranofin]: the gametocyte viability reads like this: (concentration: 1 µM) 82.6; (concentration: 10 µM) 3.03 (active).
Consider `O=C1CN(/N=C/c2ccc([N+](=O)[O-])o2)C(=O)N1` [Nitrofurantoin], for which the gametocyte viability was 83.4 (concentration: 1 µM) and 82.5 (concentration: 10 µM).
`Clc1ccc2nsnc2c1NC1=NCCN1` [Tizanidine HCl]: the gametocyte viability by setting is: (concentration: 1 µM) 93.4; (concentration: 10 µM) 98.4.
Taken in the same sequence, the figures for `CCOC(=O)C1=C(COCCN)NC(C)=C(C(=O)OC)C1c1ccccc1Cl` (stereo not drawn) [Amlodipine] were 82.2 and 63.1.
For the compound `Nc1c2ccccc2nc2ccccc12` [Aminacrine], the gametocyte viability reads like this: (concentration: 1 µM) 85.8; (concentration: 10 µM) 81.4.
In the case of `COc1ccc(CN(CCN(C)C)c2ccccn2)cc1` [Pyrilamine maleate], the gametocyte viability is 90.9 (concentration: 1 µM) and 100 (concentration: 10 µM).
For `O=C1NCCN1CCN1CCC(c2cn(-c3ccc(F)cc3)c3ccc(Cl)cc23)CC1` [Sertindole] the same measures were 97.7 and 82.3.
As for `CC#C[C@]1(O)CC[C@H]2[C@@H]3CCC4=CC(=O)CCC4=C3[C@@H](c3ccc(N(C)C)cc3)C[C@@]21C` [Mifepristone], the gametocyte viability is 83.1 (concentration: 1 µM) and 83.2 (concentration: 10 µM).
Consider `Cc1cc(C(=O)NNCc2ccccc2)no1` [Isocarboxazid], for which the gametocyte viability reads like this: (concentration: 1 µM) 98.7; (concentration: 10 µM) 85.
`NNC(=O)c1ccncc1` [Isoniazid]: the gametocyte viability is, setting by setting: (concentration: 1 µM) 80.8; (concentration: 10 µM) 83.4.
Take `Cc1c(Cl)cccc1Nc1ccccc1C(=O)O` [Tolfenamic acid]: the gametocyte viability was 83.6 (concentration: 1 µM) and 90.8 (concentration: 10 µM).
For `CC(C)(C)CC(C)(C)c1ccc(OCCOCC[N+](C)(C)Cc2ccccc2)cc1` [Benzethonium chloride] the same measures were 82.1 and 9.32 (active).
For the compound `Cc1c(C)c2c(c(C)c1O)CCC(C)(COc1ccc(CC3SC(=O)NC3=O)cc1)O2` (stereo not drawn) [Troglitazone], the gametocyte viability is, setting by setting: (concentration: 1 µM) 81.7; (concentration: 10 µM) 76.3.
For `C[C@]12CC[C@@H]3c4ccc(O)cc4CC[C@H]3[C@@H]1CCC2=O` [Estrone] the same measures were 99.2 and 96.4.
For `CC(=O)OCC(=O)[C@@]1(O)CC[C@H]2[C@@H]3CCC4=CC(=O)CC[C@]4(C)[C@@]3(F)[C@@H](O)C[C@@]21C` [Fludrocortisone acetate], the gametocyte viability is 79.5 (concentration: 1 µM) and 75.8 (concentration: 10 µM).
Taken in the same sequence, the figures for `CC=C(C)C(=O)OC1C(OC(C)=O)C2(CO)C(O)CC3(C)C(=CCC4C5(C)CCC(OC6OC(C(=O)O)C(OC7OC(CO)C(O)C(O)C7O)C(O)C6OC6OC(CO)C(O)C(O)C6O)C(C)(CO)C5CCC43C)C2CC1(C)C` (stereo not drawn) [Beta-Escin] were 90.1 and 93.2.
`CC1=C(/C=C/C(C)=C/C=C/C(C)=C/C(=O)O)C(C)(C)CCC1` [Retinoic acid]: the gametocyte viability reads like this: (concentration: 1 µM) 82.1; (concentration: 10 µM) 64.
For `CC(C)NC[C@@H](O)COc1cccc2ccccc12` [(R)-Propranolol hydrochloride], the gametocyte viability is, setting by setting: (concentration: 1 µM) 93.4; (concentration: 10 µM) 89.
Taken in the same sequence, the figures for `CCN(CC)CCOc1ccc(C(=C(Cl)c2ccccc2)c2ccccc2)cc1` [Clomiphene citrate (Z,E)] were 82.4 and 95.2.
Take `OCCN(CCO)c1nc(N2CCCCC2)c2nc(N(CCO)CCO)nc(N3CCCCC3)c2n1` [Dipyridamole]: the gametocyte viability runs as follows: (concentration: 1 µM) 64.1; (concentration: 10 µM) 41.1 (active).
For `CN(C)CCCN1c2ccccc2Sc2ccc(C(F)(F)F)cc21` [Triflupromazine hydrochloride] the same measures were 83.7 and 81.5.
Taken in the same sequence, the figures for `CC(C)NCC(O)c1ccc(NS(C)(=O)=O)cc1` (stereo not drawn) [Sotalol hydrochloride] were 83.1 and 92.1.
For `CSc1ccc2c(c1)C(N1CCN(C)CC1)Cc1ccccc1S2` (stereo not drawn) [Methiothepin maleate] the same measures were 86.1 and 75.3.
In the case of `C[N+](C)(CCOc1ccccc1)Cc1ccccc1.O=C([O-])c1cc2ccccc2cc1O` [Bephenium hydroxynaphthoate], the gametocyte viability runs as follows: (concentration: 1 µM) 87.3; (concentration: 10 µM) 89.9.
`CN1CCN(CC(=O)N2c3ccccc3C(=O)Nc3cccnc32)CC1` [Pirenzepine dihydrochloride]: the gametocyte viability is 86.5 (concentration: 1 µM) and 83.3 (concentration: 10 µM).
Turning to `CCCNCC(O)COc1ccccc1C(=O)CCc1ccccc1` (stereo not drawn) [Propafenone hydrochloride], the gametocyte viability (concentration: 1 µM) is 81.6 and the gametocyte viability (concentration: 10 µM) is 75.7.
For `CN(C)CCN(Cc1ccc(Cl)cc1)c1ccccn1` [Chloropyramine hydrochloride] the same measures were 87.4 and 90.3.
Consider `Cn1c(=O)c2c(ncn2CC2OCCO2)n(C)c1=O` [Doxofylline], for which the gametocyte viability is 86.6 (concentration: 1 µM) and 86.7 (concentration: 10 µM).
For `C#C[C@]1(O)CC[C@H]2[C@@H]3CCC4=C(CCC(=O)C4)[C@H]3CC[C@@]21C` [Norethynodrel], the gametocyte viability is, setting by setting: (concentration: 1 µM) 83.2; (concentration: 10 µM) 68.7.
For the compound `OCCN1CCN(CCCN2c3ccccc3Sc3ccc(C(F)(F)F)cc32)CC1` [Fluphenazine dihydrochloride], the gametocyte viability is 89.1 (concentration: 1 µM) and 68.1 (concentration: 10 µM).
For `NC1CCN(c2nc3c(cc2F)c(=O)c(C(=O)O)cn3-c2ccc(F)cc2F)C1` (stereo not drawn) [Tosufloxacin hydrochloride] the same measures were 78.5 and 86.9.
`Cc1[nH]c(=O)c(C#N)cc1-c1ccncc1` [Milrinone]: the gametocyte viability (concentration: 1 µM) was 81 and the gametocyte viability (concentration: 10 µM) is 82.1.
For `CCOC(=O)[C@H](CCc1ccccc1)N[C@@H](C)C(=O)N1CCC[C@H]1C(=O)O` [Enalapril maleate] the same measures were 81.9 and 86.7.
Regarding `COC1=CC(=O)C[C@@H](C)[C@]12Oc1c(Cl)c(OC)cc(OC)c1C2=O` [Griseofulvin], the gametocyte viability is, setting by setting: (concentration: 1 µM) 89.3; (concentration: 10 µM) 84.6.
For `N=C(NCCCCCCNC(=N)NC(=N)Nc1ccc(Cl)cc1)NC(=N)Nc1ccc(Cl)cc1` [Chlorhexidine] the same measures were 92.1 and 1.08 (active).
Consider `N=c1nc(N2CCCCC2)cc(N)n1O` [Minoxidil], for which the gametocyte viability reads like this: (concentration: 1 µM) 102; (concentration: 10 µM) 96.
As to `C[C@H]1[C@H](NC(=O)/C(=N\OC(C)(C)C(=O)O)c2csc(N)n2)C(=O)N1S(=O)(=O)O` [Aztreonam], the gametocyte viability is, setting by setting: (concentration: 1 µM) 96.9; (concentration: 10 µM) 96.
`CC[C@@H]1C(=O)OC[C@@H]1Cc1cncn1C` [Pilocarpine nitrate]: the gametocyte viability was 98.2 (concentration: 1 µM) and 98 (concentration: 10 µM).
On to `Clc1ccc(C(Cn2ccnc2)OCc2c(Cl)cccc2Cl)c(Cl)c1` (stereo not drawn) [Isoconazole], for which the gametocyte viability is, setting by setting: (concentration: 1 µM) 91.2; (concentration: 10 µM) 90.9.
Taken in the same sequence, the figures for `CC(=O)Nc1c(I)c(C(=O)N[C@H]2C(O)O[C@H](CO)[C@@H](O)[C@@H]2O)c(I)c(N(C)C(C)=O)c1I` (stereo partly drawn) [Metrizamide] were 84.7 and 88.9.
`C=C1/C(=C\C=C2/CCC[C@]3(C)[C@@H]([C@H](C)/C=C/[C@@H](O)C4CC4)CC[C@@H]23)C[C@@H](O)C[C@@H]1O` [Calcipotriene]: the gametocyte viability reads like this: (concentration: 1 µM) 79.2; (concentration: 10 µM) 64.3.
For `NCCc1cc[nH]n1` [Betazole hydrochloride] the same measures were 94.2 and 94.2.
For `Clc1ccc(Nc2nnc(Cc3ccncc3)c3ccccc23)cc1` [Vatalanib] the same measures were 89.2 and 69.1.
For the compound `CCOC(=O)C1=C[C@]2(CC)CCCN3CCc4c(n1c1ccccc41)[C@@H]32` [Vinpocetine], the gametocyte viability is 86.2 (concentration: 1 µM) and 87.6 (concentration: 10 µM).
For `Cc1cccc(Nc2ccccc2C(=O)O)c1C` [Mefenamic acid] the same measures were 94 and 94.6.
On to `C#Cc1cccc(Nc2ncnc3cc(OCCOC)c(OCCOC)cc23)c1` [Erlotinib], for which the gametocyte viability is, setting by setting: (concentration: 1 µM) 70.7; (concentration: 10 µM) 37.2 (active).
On to `Cc1cc(C(C)(C)CC(C)(C)C)ccc1OCCOCC[N+](C)(C)Cc1ccccc1` [Methyl benzethonium chloride], for which the gametocyte viability (concentration: 1 µM) was 88.6 and the gametocyte viability (concentration: 10 µM) was 6.6 (active).
Consider `O=C1CC2(CCCC2)CC(=O)N1CCCCN1CCN(c2ncccn2)CC1` [Buspirone hydrochloride], for which the gametocyte viability (concentration: 1 µM) is 83.9 and the gametocyte viability (concentration: 10 µM) is 65.7.
On to `CN(C)CCOC(c1ccccc1)c1ccccc1.Cn1c(=O)c2[nH]c(Cl)nc2n(C)c1=O` [Dimenhydrinate], for which the gametocyte viability was 89 (concentration: 1 µM) and 94 (concentration: 10 µM).
Take `CCOC(=O)c1ccc(OC(=O)CCCCCNC(=N)N)cc1` [Gabexate mesilate]: the gametocyte viability (concentration: 1 µM) is 88.8 and the gametocyte viability (concentration: 10 µM) is 92.
With `CC(N)CCCC(C)(C)O` (stereo not drawn) [Heptaminol hydrochloride], the gametocyte viability is 82.3 (concentration: 1 µM) and 84.6 (concentration: 10 µM).
In the case of `COc1ccc2[nH]cc(CCNC(C)=O)c2c1` [Melatonin], the gametocyte viability is 80.2 (concentration: 1 µM) and 85.4 (concentration: 10 µM).
For `COc1cc2ncnc(Nc3ccc(F)c(Cl)c3)c2cc1OCCCN1CCOCC1` [Gefitinib] the same measures were 95.8 and 85.9.

(Values after the supplement of paper PMC12297408.)
